99 molecules from PubChem BioAssay AID372 (MTDP, 2006) can be followed below.

Molecules are shown by their SMILES. Among all 100,000 compounds or so, about 770 (0.77%) were called active. No stated cut-off is given here; in the data, active means inhibition above about 50%; inactive means the rest. What follows is part of a selection rich in actives, with near analogues and random picks from the rest.

The experiment concerns the target Gag-Pol polyprotein (Human immunodeficiency virus type 1 group M subtype B (isolate HXB2)) (UniProt P04585). Description: RNase H inhibition, HIV 1 Gag Pol polyprotein, FRET biochemical assay, screening (AID 372). Conditions: HIV-1 RT RNase H, FRET RNA/DNA substrate fluorescence; at 10 µM; stronger effect = higher value.
Regarding `c1ccc(CN2CCN(Cc3ccncc3)CC2)nc1`, the inhibition is 3% (inactive). For `CCOC(=O)c1ccc(N=Cc2ccc3c(c2)OCO3)cc1`, the inhibition is 4% (inactive). To `O=C(Nc1ccc(-c2nc3ccc(NC(=O)c4ccccc4[N+](=O)[O-])cc3[nH]2)cc1)c1ccccc1[N+](=O)[O-]` belongs 13% (inactive); to `Cc1ccc2oc(-c3ccc(C)c(NC(=O)Cc4ccccc4)c3)nc2c1`, 18% (inactive). To `CCOC(=O)c1c(NC(=O)c2cc(-c3ccc(C(C)C)cc3)nc3ccccc23)sc(C(N)=O)c1C` belongs 55% (active); to `COc1cc(C=O)ccc1OCCCCOc1cccc(Oc2ccccc2)c1`, 44% (inactive). For `Cc1cc(=O)[nH]c(N/N=C/c2ccc(O)cc2)n1`, the inhibition was 2% (inactive). Next, `Cc1ccccc1Cn1cc(C=C2C(=O)NC(=O)NC2=O)c2ccccc21`: 43% (inactive); `Cc1ccc2c(c1)C1C=CCC1C(C(=O)O)N2` (centres undefined): 27% (inactive). As to `COc1ccccc1OCCOC(=O)Nc1ccc(Cl)c(Cl)c1`, the inhibition is 10% (inactive).

Take `CCOC(=O)c1c(NC(=O)c2sc3cc(C)ccc3c2Cl)sc(C(N)=O)c1C`: the inhibition is 10% (inactive). To `N#C/C(=C\c1cc(Br)ccc1OCc1ccccc1)C(N)=O` belongs 10% (inactive); to `Cc1ccc(/C=C2\C(=O)NC(=S)N(c3ccc(Cl)c(Cl)c3)C2=O)o1`, 11% (inactive). Next, `O=C1/C(=C/c2ccc([N+](=O)[O-])cc2)C=C(c2ccccc2)N1c1ccc(O)cc1`: 54% (active); `COC(=O)c1ccccc1NS(=O)(=O)c1ccc(Cl)cc1`: 12% (inactive). Next, `COc1ccccc1CNS(=O)(=O)c1ccc(Cl)cc1`: 0% (inactive). Take `CCNC(=O)c1c(O)c2ccccc2n(C)c1=O`: the inhibition is 1% (inactive). On to `O=C1C(=O)N(c2cccc([N+](=O)[O-])c2)C(c2ccccc2F)/C1=C(/O)c1ccccc1` (centres undefined), for which the inhibition was 8% (inactive). To `O=C(Nc1nc(-c2ccc([N+](=O)[O-])cc2)cs1)c1ccc(Cl)cc1` belongs 32% (inactive). For the molecule `O=C1c2ccccc2C(=O)N1CCc1nc2ccccc2c(=O)n1-c1ccccn1`, the inhibition is 61% (active). Next, `Cc1nn(CC(=O)Nc2ccc(Cl)cc2Cl)c(C)c1[N+](=O)[O-]`: 0% (inactive). To `Cc1cc(/C=N/NC(=O)c2cc(Br)c(O)c(Br)c2)c(C)n1-c1cccc([N+](=O)[O-])c1` belongs 15% (inactive). As for `O=C1NC(=O)N(Cc2ccco2)C(=O)/C1=C\c1ccc(-c2ccc(Cl)c(Cl)c2)o1`, the inhibition is 41% (inactive). Next, `COc1ccc(Cc2noc(-c3ccccc3Cl)n2)cc1OC`: 23% (inactive).

For the molecule `CCC(OC(=O)CN1C(=O)C(=O)c2ccccc21)C(=O)Nc1ccc(S(N)(=O)=O)cc1` (centres undefined), the inhibition is 12% (inactive).

In the case of `COc1ccc(OCC(=O)Nc2cc(-c3nc4ccccc4s3)ccc2C)cc1`, the inhibition is 2% (inactive).

On to `Cc1csc(N/N=C/c2cccc(OCc3ccccc3)c2)n1`, for which the inhibition is 19% (inactive). Next, `CCOC(=O)CNC(=O)c1cccc([N+](=O)[O-])c1`: 15% (inactive); `O=C1C2C3C=CC(CC3)C2C(=O)N1/N=C/c1ccccc1I` (centres undefined): 59% (active). Turning to `Cc1cccc(OCCOC(=O)Nc2cccc(Cl)c2)c1`, the inhibition was 44% (inactive). Next, `O=C1C2C3C=CC(C3)C2C(=O)N1CNc1ccccc1` (centres undefined): 6% (inactive); `O=C(NNC(=O)c1sc2cc(F)ccc2c1Cl)Nc1ccc(Cl)cc1`: 57% (active). Next, `COc1cc(/C=C(\C#N)c2nc3ccccc3s2)cc(Br)c1O`: 5% (inactive). Next, `O=C(CCN1C(=O)/C(=C/c2ccccc2Cl)SC1=S)Nc1ccc(-c2ccccc2)cc1`: 16% (inactive). For the molecule `Cc1ccc(/C=C2\SC(=S)N(CCC(=O)Nc3cc(Cl)cc(Cl)c3)C2=O)cc1`, the inhibition is 14% (inactive). For `O=C(c1cc(Cl)ccc1Cl)N1CCN(c2ccccc2)CC1`, the inhibition is 5% (inactive). To `CC(C)NS(=O)(=O)c1ccc(Br)cc1` belongs 0% (inactive); to `COc1ccc(OCC(=O)Nc2ccc3oc(-c4cccc(I)c4)nc3c2)cc1`, 53% (active). Next, `COc1ccc(/C=C2\SC(=S)N(CCC(=O)OC3CCCCC3)C2=O)cc1`: 4% (inactive); `Cc1ccc(N2C(=O)NC(=O)/C(=C\c3ccc(OCC(=O)O)c(Br)c3)C2=O)cc1`: 3% (inactive). Next, `COc1ccc(-c2nc3cc(NC(=S)NC(=O)c4ccccc4Cl)ccc3o2)cc1Cl`: 45% (inactive); `O=C(Nc1ccc(NC(=O)c2cccc3ccccc23)cc1)c1ccccc1`: 6% (inactive); `Cc1ccc(-c2nc3ncccc3o2)cc1NC(=S)NC(=O)/C=C/c1ccccc1`: 5% (inactive). In the case of `Cc1ccc(C(=O)O)cc1-n1c(C)ccc1C`, the inhibition was 19% (inactive).

Regarding `CCOC(=O)c1ccc(N2C(=O)C3C(C2=O)C2(c4ccccc4)C(=O)C3(c3ccccc3)C(c3ccc(OC)cc3)=C2c2ccc(OC)cc2)cc1` (centres undefined), the inhibition is 44% (inactive). Next, `Cc1ccc2nc(-c3cccc(NC(=O)c4ccc(C)c([N+](=O)[O-])c4)c3)oc2c1`: 6% (inactive). Next, `CCOC(=O)C(=Cc1ccc(OCc2ccc([N+](=O)[O-])cc2)c(OC)c1)C(=O)OCC`: 59% (active).

Take `CCOC(=O)C1=C(C)N=c2s/c(=C\c3cc(Br)c(OCc4ccccc4Cl)c(OC)c3)c(=O)n2C1c1ccccc1Cl` (centres undefined): the inhibition was 0% (inactive). Next, `Cc1ccccc1NC(=O)c1c(NC(=O)c2ccco2)sc2c1CCC(C)C2` (centres undefined): 51% (active); `COc1cccc(/C=C2/SC(=O)N(CNc3ccc(I)cc3)C2=O)c1`: 51% (active). Next, `O=C(Nc1sc2c(c1C(=O)Nc1ccccc1)CCCCC2)c1ccc([N+](=O)[O-])cc1`: 27% (inactive). Next, `O=C(CN1C(=O)c2cccc3cccc(c23)C1=O)NCc1ccc2c(c1)OCO2`: 5% (inactive).

As for `Cc1ccc(N=C2NC(=O)/C(=C\c3ccc(C)o3)S2)cc1`, the inhibition was 52% (active). Next, `N#Cc1c(-c2ccc(Br)cc2)cc(-c2ccco2)c(C#N)c1N`: 58% (active); `O=C(NN1C(=O)/C(=C/c2ccc(Br)cc2)SC1=S)c1ccncc1`: 5% (inactive); `O=C1NC(=S)N(c2ccccc2)C(=O)/C1=C/c1cccn1-c1ccccc1`: 10% (inactive).

For the molecule `COc1cc(NC(=S)NC(=O)c2cccc(Cl)c2)ccc1NC(=O)c1cc2ccccc2o1`, the inhibition was 11% (inactive). As to `Oc1cccc(-c2nc(-c3ccccc3)c(-c3ccc(Br)cc3)[nH]2)c1`, the inhibition is 22% (inactive). To `COc1ccc(C(=O)Nc2ccc(NC(=O)c3ccc(NC(=O)c4ccc(OC)cc4)cc3)cc2)cc1` belongs 8% (inactive). To `COC(=O)c1cc(C(=O)NC2CCSC2=O)cc([N+](=O)[O-])c1` (centres undefined) belongs 10% (inactive). In the case of `Cc1ccc(/C(N)=N/OC(=O)c2ccc(C)cc2Cl)cc1`, the inhibition is 10% (inactive). To `COc1ccc(N2C(=O)/C(=C\c3ccc(OC)c(O)c3)SC2=S)cc1` belongs 4% (inactive); to `O=C(/C=C\c1ccc([N+](=O)[O-])cc1)Nc1ccc(N2CCOCC2)cc1`, 7% (inactive); to `Cc1ccnc(NC(=O)c2cc(-c3ccc(C)c(C)c3)nc3ccccc23)c1`, 4% (inactive). Next, `CCCc1cc2c(-c3ccccc3)cc(=O)oc2cc1OCC(=O)O`: 9% (inactive). Next, `O=S(=O)(Nc1cccc(I)c1)c1ccccc1`: 0% (inactive); `Cc1cc(/C=C2/C(=O)NC(=O)N(Cc3ccco3)C2=O)c(C)n1-c1ccc(Cl)cc1`: 12% (inactive); `CCOc1ccc2nc(SCc3ccc(OC)c(F)c3)sc2c1`: 20% (inactive).

`N#CC(C#N)=Cc1cn(-c2ccccc2)nc1-c1cc2ccccc2oc1=O`: the inhibition was 56% (active). Next, `COc1cc(/C=c2\sc3nc4c(C)c(C)ccc4n3c2=O)cc(Cl)c1O`: 31% (inactive).

Consider `O=C1NC(=O)N(c2ccc(Br)cc2)C(=O)/C1=C/c1ccco1`, for which the inhibition is 12% (inactive). Turning to `COc1ccc(OC)c(N2C(=O)NC(=O)C(=Cc3cccs3)C2=O)c1`, the inhibition was 1% (inactive).

As to `Cc1ccc(C)n1-c1ccc(C(=O)O)c(O)c1`, the inhibition was 99% (active). Next, `Br/C(=C\c1ccccc1)C1Nc2cccc3cccc(c23)N1`: 21% (inactive); `COc1ccc(NC(=O)c2ccc(C)c([N+](=O)[O-])c2)cc1`: 6% (inactive); `O=C(Nc1ccc(-c2nc3cc(Cl)cc(Cl)c3o2)cc1)c1ccc2c(c1)OCCO2`: 58% (active).

With `CCOC(=O)C1=C(C)N=c2s/c(=C\c3ccc(-c4cc(C)c(C)c([N+](=O)[O-])c4)o3)c(=O)n2C1c1ccc(OC)cc1` (centres undefined), the inhibition was 55% (active). Next, `Cc1ccc2nc(-c3ccc(NC(=O)/C=C/c4cccc([N+](=O)[O-])c4)cc3)oc2c1`: 54% (active); `O=c1nc(/C=C/c2ccc(-c3ccc(F)c(Cl)c3)o2)cc(C(F)(F)F)[nH]1`: 48% (inactive). Next, `Cc1cc2c(cc1C)CN(c1cccc(C(=O)N/N=C/c3ccc(O)c(O)c3)c1)C2`: 62% (active); `COc1ccc(OC)c(NC(=O)c2ccc(Cl)cc2)c1`: 8% (inactive). Consider `O=C1C2C3C=CC(CC3)C2C(=O)N1/N=C/c1ccc(O)cc1` (centres undefined), for which the inhibition is 0% (inactive). To `CC(C)OC(=O)c1ccc(NC(=O)c2ccc(Br)cc2)cc1` belongs 11% (inactive). Next, `CCOC(=O)C1=C(O)/C(=C/c2ccc(O)c(OC)c2)SC1=Nc1ccccc1`: 50% (active); `O=C(O)/C=C\C(=O)Nc1ccc(N2CCOCC2)c(C(=O)O)c1`: 5% (inactive); `O=C1C(=O)N(c2ccc(Br)cn2)C(c2ccccc2[N+](=O)[O-])/C1=C(/O)c1ccccc1` (centres undefined): 4% (inactive). For the molecule `COc1ccc(C(=O)NC(=S)Nc2ccc([N+](=O)[O-])cc2C)cc1Cl`, the inhibition was 18% (inactive). To `Oc1ccccc1N=Cc1c(O)c(I)cc2oc3c(c12)CCCC3` belongs 14% (inactive); to `O=C(Nc1ccc(Cl)cc1)Nc1cc(Cl)cc(Cl)c1`, 6% (inactive); to `COC(=O)c1ccc(NC(=O)Cc2ccc(OC)cc2)cc1`, 1% (inactive). To `COc1ccc(C(=O)NC(NC(=O)c2ccc(OC)c(OC)c2)c2ccc(Br)cc2)cc1OC` belongs 6% (inactive).

`Cc1ccc2nc(-c3ccc(NC(=S)NC(=O)c4cccc(F)c4)cc3)sc2c1`: the inhibition is 56% (active). Next, `Cc1ccc2oc(-c3cccc(NC(=O)c4cccc([N+](=O)[O-])c4)c3)nc2c1`: 0% (inactive); `CC(C)c1ccccc1OCCCN1CCCC1`: 3% (inactive). With `O=C(N/N=C/c1ccccc1Cl)c1ccc(C(=O)N/N=C/c2ccccc2Cl)cc1`, the inhibition is 0% (inactive).

`COc1ccc(-c2nc(-c3ccccn3)no2)cc1OC`: the inhibition is 10% (inactive).

For `CCOC(=O)c1c(C)oc2ccc(NS(=O)(=O)c3cc(C)ccc3C)cc12`, the inhibition was 22% (inactive). Next, `COc1cccc(/C=N\NC(=O)CNc2ccccc2C)c1`: 5% (inactive). To `O=C(NC(=S)Nc1ccc(-c2nc3ccccc3o2)cc1)c1cccs1` belongs 55% (active).

As a reminder, the inhibition is the share of the control response that was lost under treatment.
